# Compound activity (PubChem)
# gsp antag – qHTS for Antagonists of gsp, the Etiologic Mutation Responsible for Fibrous Dysplasia/McCune-Albright Syndrome: qHTS; gsp-mutant cells, cAMP HTRF, 30 min; Potency, µM (doses to about 76.9 µM), usual class: inhibitors; 340,000 compounds, 0.4% hits; calls by dose curve; cell line not stated here;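 also: intracellular cAMP measured with PDE inhibitor Ro 20-1724 present during compound exposure; nearly all actives have a fitted effect of over 65% in size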
#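 Cells, 2000/well, grown 16–24 h in DMEM 10% FBS with 0.5 mg/ml G418, then compounds plus […] (300 uM addition stock), 30 min at 37C. cAMP read by HTRF (cAMP-d2 and anti-cAMP antibody-K in lysis buffer) after 30 min RT.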
# TSHR antagonist – Antagonists of the Thyroid Stimulating Hormone Receptor: HTS campaign; Thyrotropin receptor (Homo sapiens), P16473; TSHR-expressing cells, TSH-stimulated cAMP HTRF, 2 h; active compounds read low; activity change, negative = inhibition, % at 11.5 µM; 330,000 compounds, 0.2% hits;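 active = activity change below a set negative limit, meaning inhibition stronger than a set level, cut at about -70% in these data; inconclusive = activity change between two set negative limits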
# Target sequence (P16473 whole entry, looked up): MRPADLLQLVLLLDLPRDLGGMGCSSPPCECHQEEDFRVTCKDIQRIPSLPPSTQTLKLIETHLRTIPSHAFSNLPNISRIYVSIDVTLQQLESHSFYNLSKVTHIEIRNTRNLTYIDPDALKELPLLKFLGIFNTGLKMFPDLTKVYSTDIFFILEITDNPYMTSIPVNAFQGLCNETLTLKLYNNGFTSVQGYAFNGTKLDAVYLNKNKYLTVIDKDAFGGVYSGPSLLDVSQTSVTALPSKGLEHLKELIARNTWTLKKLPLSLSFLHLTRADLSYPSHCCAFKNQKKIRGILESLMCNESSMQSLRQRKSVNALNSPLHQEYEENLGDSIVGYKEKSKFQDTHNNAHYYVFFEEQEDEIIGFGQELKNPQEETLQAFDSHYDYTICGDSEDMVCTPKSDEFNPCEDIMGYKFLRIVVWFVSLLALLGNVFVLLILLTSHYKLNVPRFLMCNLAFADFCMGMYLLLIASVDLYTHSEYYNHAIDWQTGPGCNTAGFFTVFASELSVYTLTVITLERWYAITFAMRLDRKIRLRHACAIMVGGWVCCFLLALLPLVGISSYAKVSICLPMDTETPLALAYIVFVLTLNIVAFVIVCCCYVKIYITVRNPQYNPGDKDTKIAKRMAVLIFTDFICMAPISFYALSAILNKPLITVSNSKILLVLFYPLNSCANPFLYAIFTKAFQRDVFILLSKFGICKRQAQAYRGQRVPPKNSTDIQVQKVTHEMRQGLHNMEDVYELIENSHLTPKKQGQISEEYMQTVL
#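 Inhibition of cAMP made by TSHR-expressing cells under TSH stimulation (4nM final, EC80; 2 h, 37 deg C) is quantified with a one-step lysis HTRF kit, anti-cAMP cryptate versus cAMP-d2.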
# uPA generation – qHTS for Inhibitors of Cell Surface uPA Generation. AID 540303, 2011. 330,000 compounds, 0.31% hits. Potency, µM (doses to about 38.3 µM), hits mostly inhibitors. cell surface uPA generation assay, qHTS; active = well fitted inhibition curve with a large enough effect; inconclusive = small, poorly fitted or top-dose-only effect; inactive = no such curve, though single readings can be large or run the other way; tested in mouse RAW 264.7 cells; also: nearly all actives have a fitted effect of over 55% in size
# CCT modulator – High-Throughput Screening for Modulators of Cytosolic Chaperonin Activity; purified chaperonin ATPase assay, HTRF ADP detection, 30 min; activity change, % (test concentration not listed), hits read low; 360,000 compounds, 0.3% hits; AID 651819, 2012; in the data active = activity change below about -30%
#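 We incubate TRiC, 40 or 20 nM final, with library compounds at 76 uM and 10 uM ATP for 30 min at 37 °C. ADP formed is detected with Transcreener HTRF reagents after 30 min at room temperature.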
# gsp agonist – qHTS for Agonist of gsp, the Etiologic Mutation Responsible for Fibrous Dysplasia/McCune-Albright Syndrome: qHTS; 340,000 compounds, 0.13% hits; AID 624287, 2012; gsp mutant cells, cAMP HTRF, 30 min; Potency, µM (titrated, usually from 76.9 µM), actives largely listed as activators; active = well fitted activation curve with a large enough effect; inconclusive = small, poorly fitted or top-dose-only effect, or another doubt; inactive = no such curve, though single readings can be large or run the other way; cell line not stated here;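 also: phosphodiesterase inhibitor Ro 20-1724 added with compounds to block cAMP breakdown; nearly all actives have a fitted effect of over 60% in size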
#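 Cells in DMEM/10% FBS with G418 were pretreated with compounds in DMSO plus […] (300 uM stock) for 30 min at 37C. cAMP was measured by HTRF (cAMP-d2 plus anti-cAMP antibody-K) after 30 min at room temperature.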
# Mm-Cpn inhibitor – Inhibitors of TCP-1 ring complex (TRiC) of Methanococcus maripaludis (MmCpn): qHTS; AID 504842, 2011; Chaperonin Mm-Cpn (Methanococcus maripaludis); purified Mm-Cpn ATPase, ADP Transcreener TR-FRET; 330,000 compounds, 0.031% hits; Potency, µM (top dose mostly 76.9 µM), usual class: inhibitors; active = well fitted inhibition curve with a large enough effect; inconclusive = small, poorly fitted or top-dose-only effect; also: nearly all actives have a fitted effect of over 80% in size
#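 Measured: ADP formation by purified Mm-CPN. Conditions: 25 nM protein, 10 uM ATP, Tris pH 7.4 with Mg2+, K+ and DTT, 37°C for 30 min. Detection: Transcreener HTRF after 30 min at room temperature.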
# Hits are given with their value; . = inactive; ? = inconclusive; / = not tested or not shown; [ ] = dose if it differs, or a comment. This is a sample that favours compounds with a hit; in the whole collection about 1.2% have one here.
SMILES,gsp antag,TSHR antagonist,uPA generation,CCT modulator,gsp agonist,Mm-Cpn inhibitor
Cc1cccc2c1cnn2C(=O)CCC(=O)N1CC(C)CC(C)C1 (centres undefined),.,.,.,.,.,.
C=CCN1C(=O)/C(=C/N(C)C)S/C1=N\S(=O)(=O)c1cccs1,/,/,/,.,.,/
N=c1ccn2c(n1)O[C@H]1[C@H](O)[C@@H](CO)O[C@H]12,.,.,?,.,?,.
O=C(NCCCN1CCOCC1)c1ccc2c(c1)N(Cc1c(F)cccc1Cl)C(=O)c1ccccc1S2,.,.,4.5µM,.,.,.
CCn1c(=S)[nH]c2c(c1=O)C(C)(C)Cc1ccccc1-2,.,.,.,.,2.82µM,.
O=C(O)c1sccc1S(=O)(=O)N1CCN(c2ccc(C(F)(F)F)cn2)CC1,.,.,.,.,?,.
COC(=O)c1ccc(NC(=O)c2nc(S(=O)(=O)Cc3cccc(C)c3)ncc2Cl)cc1,.,?,.,.,.[15.4 µM],.
O=[N+]([O-])c1ccc(O)c(Nc2ncnc3ccccc23)c1,.,.,.,.,?,.
CCc1ccc2nc(SCC(=O)Nc3ccccc3N3CCOCC3)c(C#N)cc2c1,.,.,.,.,.[15.4 µM],.
CN(Cc1cnn(Cc2ccccc2)c1)C(=O)c1cccc(S(=O)(=O)N2CCOCC2)c1,.,.,6.31µM,.,?,.
CCn1c(=O)c(CCC(=O)N2CCN(c3ccccn3)CC2)c(C)c2c(C)nn(-c3cccc(C)c3)c21,.,.,.,-35.5,.,.
O=C1CCCC/C1=C\Nc1ccccc1C(=O)O,.,.,.,.,.,.
CCN1C(=O)/C(=C\N(C)C)S/C1=N\S(=O)(=O)c1ccc(C)cc1,.,.,.,-45,.[15.4 µM],.
CCOc1ccc(NC(=S)c2ccc3ccccc3n2)cc1,.,.,.,-30.0,.,.
O=C(O)c1cccc(CN2C(=O)S/C(=C/c3cccc([N+](=O)[O-])c3)C2=O)c1,20µM,.,.,.,?,.
CCCCOc1ccc(/C(O)=C2/C(=O)C(=O)N(Cc3cccnc3)C2c2ccncc2)c(C)c1 (centres undefined),.,.,.,.,11µM,.
COc1ccc(NC(=O)C2CCCN2c2nn3c(=O)cc(C)nc3s2)cc1 (centres undefined),.,.,.,.,22µM,.
COc1cc(/C=N/Nc2nc(-c3ccc(S(=O)(=O)N(C)C)cc3)cs2)ccc1O,32µM,.,?,.,.,.
O=C(NCc1ccc(F)cc1)c1ccncc1,.,-121.3,.,.,.,.
NC(=O)c1cc(S(=O)(=O)NCc2cccc(Br)c2)cs1,.,.,.,.,.,.
COc1cc(NC(=O)C(C)C)ccc1NC(=O)c1ccco1,.,-93,.,.,.,.
COc1ccc(NC(=O)C2CCN(c3cc(C)nc(-c4ccccc4)n3)CC2)cc1,.,.,.,-64,.,.
O=C(O)/C=C/C(=O)c1ccc2c(c1)CCc1ccccc1-2,.,.,5µM,.,?,.
COC(=O)[C@]1(Cc2ccccc2)N[C@H](CN(C)C(=O)Nc2ccc(C(F)(F)F)cc2)[C@@H]2C(=O)N(Cc3ccccc3)C(=O)[C@@H]21,.,.,?,.,/,.
O=C(C[C@H]1C(=O)N(C2CCCCC2)C[C@@H]1c1ccccc1)Nc1ccc(Br)cc1,/,/,/,-53,.,/
SMILES,gsp antag,TSHR antagonist,uPA generation,CCT modulator,gsp agonist,Mm-Cpn inhibitor
CC1CC(C)CN(C(=O)c2cc3ccccc3o2)C1 (centres undefined),.,.,.,.,.[15.4 µM],.
O=C(Nc1ccccc1NC(=O)NC1CCCCC1)NC1CCCCC1,.,.,/,.,.,.
O=C(C1CCN(S(=O)(=O)c2ccc(Cl)c(C(F)(F)F)c2)CC1)N1CCC1,.,.,.,.,.,.
CC(=O)N/N=C/c1ccccc1OCCOc1cccc(C)c1,.,.,12.6µM,.,.,.
CC[C@]12CCCN3CCc4c(n(c5ccccc45)C(=O)C1)[C@@H]32,.,.,3.2µM,.,/,.
Cn1c(=O)c(/C=C/c2ccccc2)nc2ccccc21,.,.,.,.,.,.
Cc1ccc(SCC(=O)NCc2ccccc2C)cc1,.,-122,.,.,.,.
CN(Cc1ccc(-n2cccn2)cc1)C(=O)c1cnn2c1NC(c1ccco1)CC2C(F)(F)F (centres undefined),32µM,.,.,.,.,.
Cc1cc(=O)[nH]c(=S)n1-c1ccccc1,.,.,.,-34,.,.
Cc1cccnc1Nc1ncnc(N)c1[N+](=O)[O-],.,.,.,.,.[15.4 µM],.
CCOC(=O)N1CCC(NC(=O)CCS(=O)(=O)c2ccc3c(c2)CCN3C(=O)CC)CC1,.,.,.,.,.,.
O=C(Oc1ccc(C(=S)N2CCOCC2)cc1)c1cc([N+](=O)[O-])cc([N+](=O)[O-])c1,.,.,.,.,?,.
Cc1ccc(/C=N/NC(=O)c2ccc3ccccc3c2)s1,.,.,4.5µM,.,?,.
Cc1onc(-c2cccc(Cl)c2Cl)c1C(=O)O/N=C(\N)c1ccc([N+](=O)[O-])o1,.,.,.,.,.[15.4 µM],.
N=c1nc2n(cc1F)C1OC(CO)C(O)C1O2 (centres undefined),.,/,.,-48,.,/
COc1cc(C(=O)NCC(=O)OCC(=O)N2CCc3ccccc32)cc(OC)c1OC,.,.,.,.,.[15.4 µM],.
CCCn1nc([N+](=O)[O-])c(C(C#N)c2nc3ccccc3o2)c(Cl)c1=O (centres undefined),?,-76,.,.,.,.
CCOC(=O)c1c(NC(=O)c2cccs2)sc2c1CCCC2,.,.,.,.,.,.
O=C(Nc1ccc(Cl)cc1Cl)c1ccc2c(c1)OCCO2,.,.,4.5µM,.,.,.
CC1CCCC(C)N1C(=O)COC(=O)CNC(=O)c1sc2ccccc2c1Cl (centres undefined),.,.,.,.,.,.
CCN(C(=O)COC(=O)c1cc(=O)[nH]c2ccccc12)c1c(N)n(Cc2ccccc2)c(=O)[nH]c1=O,.,/,.,.,.,/
COc1ccccc1NC(=S)N(Cc1ccco1)Cc1cc2cc(C)c(C)cc2[nH]c1=O,.,.,4µM,.,.,.
Brc1cc(Br)c2nc(-c3ccc(N4CCOCC4)cc3)ccc2c1,11µM,.,.,.,?,.
CCN(CC)CCn1c2ccccc2c2nc3ccccc3nc21,.,.,10µM,.,.,.
CC(C)(CN=C1NS(=O)(=O)c2ccccc21)CNC(=O)CN1C(=O)c2ccccc2C1=O,.,.,.,.,.,.
Cc1noc(C(=O)Nc2c(C)nn(Cc3ccccc3)c2C)c1Cl,.,.,.,.,?,.
Cc1ccc(C(=O)Oc2ccccc2N2CCOCC2)cc1,.,.,.,.,.[15.4 µM],.
